Test results as given in PubChem BioAssay AID687016 (The Scripps Research Institute Molecular Screening Center, 2013).
Hit rate of the full screen: of about 370,000 compounds, about 2,800 (0.76%) were called active. The full list was thinned out, with actives kept by preference. A number with no mark means an inactive call. Rule as the data show it: active = inhibition above about 21%; inactive = the rest.

Target: E3 ubiquitin-protein ligase UHRF1 (Homo sapiens) (UniProt Q96T88)
Experiment: blockers of UHRF1 binding to methyl-oligo – biochemical, TR-FRET, human UHRF1, single concentration, counter-screen for MBD2 inhibitor project, primary screen (AID 687016);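 also: UHRF1 SRA domain binding a hemimethylated CpG hairpin DNA probe; 0% = median of test compound wells and 100% = reference inhibitor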
Details: UHRF1 binding to methylated oligo, at 4.4 µM, stronger effect = higher value

E3 ubiquitin-protein ligase UHRF1 (Homo sapiens), sequence (Q96T88 whole entry, looked up, the tested form may be a part): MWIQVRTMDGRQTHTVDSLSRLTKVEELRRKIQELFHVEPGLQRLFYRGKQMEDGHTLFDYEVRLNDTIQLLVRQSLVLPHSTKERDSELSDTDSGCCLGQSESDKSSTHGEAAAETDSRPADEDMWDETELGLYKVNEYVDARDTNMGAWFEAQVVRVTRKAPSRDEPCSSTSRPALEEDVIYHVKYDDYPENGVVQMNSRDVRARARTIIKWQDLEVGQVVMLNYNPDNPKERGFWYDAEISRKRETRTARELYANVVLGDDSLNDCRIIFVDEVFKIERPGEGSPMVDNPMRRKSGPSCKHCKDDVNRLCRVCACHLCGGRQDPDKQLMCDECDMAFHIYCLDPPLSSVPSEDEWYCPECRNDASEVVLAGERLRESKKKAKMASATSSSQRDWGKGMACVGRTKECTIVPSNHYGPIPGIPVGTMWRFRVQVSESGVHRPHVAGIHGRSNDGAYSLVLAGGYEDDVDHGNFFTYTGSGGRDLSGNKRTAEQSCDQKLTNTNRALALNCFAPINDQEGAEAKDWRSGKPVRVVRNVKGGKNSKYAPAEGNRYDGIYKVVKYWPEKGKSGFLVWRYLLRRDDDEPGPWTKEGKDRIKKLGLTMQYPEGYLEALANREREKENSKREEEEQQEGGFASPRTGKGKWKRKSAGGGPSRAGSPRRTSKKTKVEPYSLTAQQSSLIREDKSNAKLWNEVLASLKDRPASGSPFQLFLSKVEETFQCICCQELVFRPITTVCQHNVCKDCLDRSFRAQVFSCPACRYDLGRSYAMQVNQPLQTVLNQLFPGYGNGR

SMILES	inhibition
CSc1nnc(SCc2nc3sc(C(=O)O)c(C)c3c(=O)[nH]2)s1	32.3% (active)
Cc1ccccc1NC(=O)Cn1c(=O)n(CC2CCCO2)c(=O)c2ccccc21 (stereo not drawn)	-0.24%
COc1ccc(C(=O)CSc2nnc(-c3cnccn3)n2-c2ccc(C)cc2)cc1	0.05%
Cc1ccc(Cn2cc(COC(=O)N(C)Cc3ccccc3)nn2)cc1	-4.1%
O=C(COc1cccc(Cl)c1)NCc1ccccc1	36% (active)
Cc1ccc(Cn2cc(CN3[C@@H](CC(C)C)COc4ccc(Cl)cc4S3(=O)=O)nn2)cc1	-2.98%
CC1(C)C(=O)Nc2ccccc2N1C(=O)COC(=O)Cn1cnc2ccccc2c1=O	1.64%
C#CCNC(=O)C[C@H]1C[C@@]2(C(=O)OC)C(=C[C@H](C(C)C)O[C@@H]2C2CC2)N(Cc2ccco2)C1=O	1.95%
O=C(Nc1ccccc1C(=O)N1CCCCC1)c1ccco1	3.17%
COc1ccc(-n2c(COc3ccccc3)nnc2SCC(=O)Nc2ccc3c(c2)OCO3)cc1	0.77%
CC(=O)OCCN1CCCC12CCC(c1ccccc1)CC2 (stereo not drawn)	0.81%
O=C(NCc1cccs1)C1CCCN(S(=O)(=O)c2ccc([N+](=O)[O-])cc2)C1 (stereo not drawn)	1.19%
COC(=O)c1ccccc1-n1cc(COC(=O)NCCc2ccccc2)nn1	0.82%
Cc1ccc(NC(=O)OCc2cncs2)cc1	49.5% (active)
O=S1(=O)c2ccc(Br)cc2OC[C@@H](Cc2ccccc2)N1Cc1cn(Cc2ccco2)nn1	-5.15%
CC(C)C(C#CC1CC1)N(Cc1ccc2c(c1)OCO2)C(N)=NC(=O)/C=C/c1cccc(C(F)(F)F)c1 (stereo not drawn)	-0.23%
COc1ccc(-n2c(COc3ccc(C)cc3)nnc2SCC(=O)Nc2ccc(Oc3ccccc3)cc2)cc1	-5.28%
COc1ccc(-n2c(SCC(=O)Nc3ccc4cn[nH]c4c3)nnc2-c2cccnc2)cc1	0.56%
COCCCNC(=O)C[C@H]1C[C@@]2(C(=O)OC)C(=C[C@H](C(C)(C)C)O[C@@H]2C)N(Cc2ccc(Cl)cc2Cl)C1=O	-1%
C=CCN1C(=O)[C@@H](CC(=O)NCCCCc2ccccc2)[C@]2(C(=O)OCC)CCCCC/C=C/12	-1.86%
COC(=O)c1ccc2nc(-c3ccccc3)c(Cc3ccc(OC)cc3C)n2c1	22.1% (active)
CC(=O)N1CCc2cc(S(=O)(=O)NCCC(=O)N3CCCC3)ccc21	2.88%

SMILES	inhibition
C=CCn1c(=S)[nH]c2scc(-c3ccco3)c2c1=O	42% (active)
Cc1ccc(NC(=O)Nc2cc(C)nn2-c2ccccc2)cc1	-0.03%
O=C(c1c[nH]c2ccccc12)N1CCC(Oc2cccnc2)CC1	-3.48%
O=C(C1CCCN1S(=O)(=O)c1ccccc1)N1CCc2ccccc2C1 (stereo not drawn)	1.67%
O=C(COC(=O)c1cccc(Cl)c1)NC(=O)NCc1ccccc1	-0.3%
CCOC(=O)CSc1nc(C)cc2c1C(=O)OC2	-0.04%
COc1ccc(N2CCN(CCNS(=O)(=O)c3ccc([N+](=O)[O-])cc3)CC2)cc1	-0.84%
CC(C)c1ccc(NC2CCCN(C(=O)c3ccncc3)C2)cc1 (stereo not drawn)	1.9%
COC(=O)c1ccc2nc(-c3ccc(C)cc3)c(Cc3ccc(OC)cc3C)n2c1	21.6% (active)
CC(=O)Nc1ccccc1Sc1ccc2c3c(cccc13)C(=O)N(c1ccc(C)cc1)C2=O	21.6% (active)
COc1ccc(Cn2cc(COC(=O)N(C)Cc3ccccc3)nn2)cc1	1.11%
OC(C#CCN1CCOCC1)(c1ccccc1)C1CCCCC1 (stereo not drawn)	1.93%
O=C1OC(NC(=O)c2ccccc2)C(N2CCOCC2)=C1Cl (stereo not drawn)	0.02%
Cc1ccc(Cc2cnc(N)s2)o1	53.9% (active)
CCOc1ccc(N(CC(=O)NCCOc2ccccc2OC)S(=O)(=O)c2ccccc2)cc1	28% (active)
COC(=O)C1CN(CCc2ccccc2)CCS(=O)(=O)N1Cc1ccc(F)cc1 (stereo not drawn)	2.78%
COc1ccc(-n2c(SCC(=O)Nc3ccc4c(c3)OCCO4)nnc2-c2ccc(Cl)cc2)cc1	2.21%
Cc1ccc(CN2CC(C(=O)N3CCN(S(=O)(=O)c4ccccc4)CC3)CC2=O)cc1 (stereo not drawn)	9.15%
CCS(=O)(=O)Nc1cc(C(=O)OC)ccc1C(=O)OC	-4.74%
COC(=O)Cc1csc(/N=C/c2c(O)n(-c3cccc(C(F)(F)F)c3)c(=O)c3ccccc23)n1	20.8% (active)
CCCCCCN1CCS(=O)(=O)N(Cc2ccc(C(F)(F)F)cc2)C(C(=O)OC)C1 (stereo not drawn)	-2.34%
COC(=O)c1ccc2nc(-c3ccc(OC)c(OC)c3)c(Cc3ccccc3)n2c1	14.6%

SMILES	inhibition
COc1ccc(NC(=O)C2(C)Cc3c(-c4cccc(NC(C)=O)c4)ccnc3O2)cc1OC (stereo not drawn)	3.78%
CN[C@H]1C[C@H]2c3cc(N4CCOCC4)ccc3CCN2C[C@H]1[C@H](C)O	-0.07%
Cc1ccc(-n2c(SCC(=O)Nc3ccc(S(=O)(=O)Nc4nccs4)cc3)nnc2-c2cccnc2)cc1	3.04%
CCN1CCN(C(=O)N[C@@H](C(=O)N[C@@H]2C(=O)N3C(C(=O)O)=C(CSc4nnnn4C)CS[C@H]23)c2ccc(O)cc2)C(=O)C1=O	-2.2%
C=CCOC/C=C/C#CCN(CC=C)Cc1ccc(OC)cc1OC	-1.02%
CC(=O)OC12CCCN(C1)/C(=C/c1ccncc1)C2 (stereo not drawn)	3.27%
COc1cccc(CSc2nnc(-c3cccnc3)n2Cc2ccccc2)c1	-0.03%
CCOC(=O)N1CCN(C(=O)C[C@H]2C[C@@]3(C(=O)OC)C(=C[C@H](C(C)(C)C)O[C@@H]3C)N(Cc3ccc(Cl)cc3Cl)C2=O)CC1	0.78%
COC(=O)[C@]12C[C@H](CC(=O)NCc3ccccc3)C(=O)N(Cc3ccccc3)C1=C[C@H](COCc1ccccc1)O[C@@H]2C	3.31%
COc1ccc(N2CCN(CCNS(=O)(=O)c3ccc(Cl)s3)CC2)cc1	-0.57%
CC(=O)Nc1nonc1-c1nc2ccccc2n1Cc1ccccn1	54.5% (active)
COC(=O)[C@@]12CCCCC=C1N(CCc1ccc(Cl)cc1)C(=O)[C@H]2CC(=O)NCc1ccc(OC)c(OC)c1	0.86%
Cc1ccc(-n2c(SCC(=O)Nc3ccc(S(=O)(=O)Nc4nccs4)cc3)nnc2-c2ccccn2)cc1	2.8%
Cc1cc(=O)[nH]c(SCC(=O)Nc2ccc(F)cc2F)n1	-1.2%
CC(C)CNc1cccc2c1S(=O)(=O)N(Cc1cn(Cc3ccccc3C(F)(F)F)nn1)Cc1ccccc1O2	1.83%
CCCCC(=O)N[C@@H]1CC[C@@]23CCCN2C(=O)CCC[C@H]3[C@H]1C	-2.76%
COC(=O)[C@]1(C#N)CC(=O)N(CC2CCCCC2)[C@@H]1c1ccccc1	5.42%
Cc1cc2c(c(=O)n1C)C(C(C)C)C(C#N)=C(N)O2 (stereo not drawn)	0.11%
COc1ccc(CN(CCN2CCOCC2)C(=O)c2ccc(C)cc2)cc1OC	-0.61%
CCCCOCCCNC(=O)C[C@H]1C[C@@]2(C(=O)OC)C(=C[C@H](COCc3ccccc3)O[C@@H]2C)N(Cc2cccc3ccccc23)C1=O	-3.11%
COCCNC(=O)Nc1ccc2nc(-c3ccco3)c(-c3ccco3)nc2c1	91.1% (active)
Cc1ccnc(SC2CC(=O)N(c3ccccc3)C2=O)n1 (stereo not drawn)	-0.14%

SMILES	inhibition
O=C(CCl)NC1CCCCN(Cc2cccc(C(F)(F)F)c2)C1=O (stereo not drawn)	0.33%
O=C1CCC2(CCC(c3ccc(Cl)cc3)CC2)N1CCO (stereo not drawn)	-1.17%
CC(C)N(C(=O)Cn1cc(S(=O)(=O)CC(=O)N2CCOCC2)c2ccccc21)C(C)C	0.05%
O=C(CSc1nnc(-c2ccccn2)n1-c1ccc(Cl)cc1)Nc1ccccc1-c1ccccc1	-0.44%
Clc1ccc(-n2c(SC/C=C/c3ccccc3)nnc2-c2ccco2)cc1	0.89%
CCc1cccc(OC2OC(CO)C(O)C(O)C2NC(C)=O)c1 (stereo not drawn)	1.52%
OCCN1CCOCCOCCN(CCO)CCN(CCO)CC1	-0.79%
CCC(c1ccc(NC(=O)OC(C)(C)C)cc1)c1cc(OC)cc(OC)c1 (stereo not drawn)	-0.84%
O=C1CC[C@@H](COc2ccc3[nH]cc(-c4ccccc4)c3c2-c2ccccc2)N1	-0.59%
COC(CNC(=O)[C@H](Cc1ccccc1)NC1(C(=O)NC2CCCCC2)CCCCC1)OC	-1.65%
COC(=O)Cc1c(O)ccn(Cc2cccc(C(F)(F)F)c2)c1=O	-0.17%
CC(C)CNc1cccc2c1S(=O)(=O)N(Cc1cn(Cc3ccc(Cl)cc3)nn1)Cc1ccccc1O2	2.31%
Cc1ccccc1Cn1c2ccccc2c2cnn(CC(=O)NCc3ccco3)c(=O)c21	22.5% (active)
COc1nc(-c2ccc(Cl)cc2)ccc1-c1noc(-c2cccs2)n1	37.1% (active)
NC1=CC(=O)C(=O)c2cccnc21	21.7% (active)
CC(C)(C)OC(=O)NCCc1ccccc1/C=C/S(=O)(=O)NCc1ccc(F)cc1	3.54%
Fc1ccc(Br)cc1/C=N/n1cnnc1	-0.98%
COC(=O)c1ccc(NC(=S)NN2CCOCC2)cc1	-1.42%
COC(=O)C[C@@H]1CC[C@@H]2[C@@H](COc3ccc(NC(=O)Nc4ccc(F)c(F)c4)cc3C(=O)N2C)O1	0.81%
O=C(O)c1ccc(NN=CC2=C(N3CCOCC3)/C(=C/c3ccccc3)CC2)cc1	22.5% (active)
C=CCN1C(=O)[C@@H](CC(=O)NCCCOCCCC)[C@]2(C(=O)OCC)CCCCC/C=C/12	-0.5%
CCCC[C@H]1C2CC(OC(=O)NCc3ccccc3)C(C2)[C@H]2CCCCN21 (stereo partly drawn)	2.4%
